Measurements taken from PubChem BioAssay AID1942 (Johns Hopkins Ion Channel Center, 2009).
The campaign covered roughly 2,400 compounds. About 580 (24%) were called active. The list is a sample of the results. Unmarked numbers belong to inactive results.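 Rule for the calls: active = activity change at or above the mean plus 3 SD of buffer wells without dofetilide, per plate; inactive = the rest.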

These compounds were tested against Potassium voltage-gated channel subfamily KQT member 2 (Rattus norvegicus) (UniProt O88943) (assay: rat KCNQ2 channel activation by compounds alone, confirmation, counter-screen for hERG block protector project, cell-based, CHO, FluxOR thallium flux (AID 1942;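 note: normalized value minus buffer-control mean plus three SD of buffer wells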)). Conditions: CHO-KCNQ2 cells, FluxOR thallium flux fluorescence; at 10 µM; hits give high values.
Chain of Potassium voltage-gated channel subfamily KQT member 2 (Rattus norvegicus) (O88943 whole entry, looked up): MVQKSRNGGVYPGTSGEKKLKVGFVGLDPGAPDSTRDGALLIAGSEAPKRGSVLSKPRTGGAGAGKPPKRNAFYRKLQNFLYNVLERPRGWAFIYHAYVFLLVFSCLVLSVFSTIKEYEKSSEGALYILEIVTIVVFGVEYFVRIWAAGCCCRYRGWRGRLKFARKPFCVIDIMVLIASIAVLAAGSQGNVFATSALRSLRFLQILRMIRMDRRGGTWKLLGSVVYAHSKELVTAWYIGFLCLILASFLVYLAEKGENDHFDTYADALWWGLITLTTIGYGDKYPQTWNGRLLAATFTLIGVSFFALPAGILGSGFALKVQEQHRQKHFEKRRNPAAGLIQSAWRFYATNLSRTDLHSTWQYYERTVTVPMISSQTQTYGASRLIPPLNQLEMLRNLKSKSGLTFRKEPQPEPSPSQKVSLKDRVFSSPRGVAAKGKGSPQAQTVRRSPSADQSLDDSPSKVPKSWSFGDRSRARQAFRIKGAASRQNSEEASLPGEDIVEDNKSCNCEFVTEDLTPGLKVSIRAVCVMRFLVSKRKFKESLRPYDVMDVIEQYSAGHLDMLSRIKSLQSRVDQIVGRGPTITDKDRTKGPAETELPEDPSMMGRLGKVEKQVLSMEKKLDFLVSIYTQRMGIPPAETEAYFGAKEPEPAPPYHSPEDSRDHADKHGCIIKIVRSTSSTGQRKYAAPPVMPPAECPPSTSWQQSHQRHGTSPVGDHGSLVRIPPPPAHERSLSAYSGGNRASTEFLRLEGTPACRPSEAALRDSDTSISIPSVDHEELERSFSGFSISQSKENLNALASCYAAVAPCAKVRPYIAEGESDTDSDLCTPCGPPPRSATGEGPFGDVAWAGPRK
In the case of Oc1ccc2[nH]cnc2c1CN1CCCCC1, the activity change, less the hit threshold is reported as -16.5%.
Fc1cccc2sc(Nc3nnc(-c4ccccc4)o3)nc12 was tested, and the activity change, less the hit threshold was 79.5% (active).
In the case of COc1ccc(S(=O)(=O)c2snnc2C)cc1, the activity change, less the hit threshold is reported as -14.8%.
CCCNC(=O)N(C)c1nncnc1C(=O)NC showed an activity change, less the hit threshold of -17.3%.
For Fc1ccc(-n2cc(-c3ccccc3)c3c(=S)nc[nH]c32)cc1, the activity change, less the hit threshold was -9.7%.
Cc1ccc(Nc2nc(C)cs2)cc1 showed an activity change, less the hit threshold of -9.5%.
O=C(COc1cccc(-n2cnnn2)c1)Nc1ccc([N+](=O)[O-])cc1 was tested, and the activity change, less the hit threshold was -13.3%.
In the case of O=C(COC(=O)c1cccs1)NCCN1C(=O)CSC1=O, the activity change, less the hit threshold is reported as -22%.
With S=c1[nH]c2ccc(Cl)cc2s1 the activity change, less the hit threshold was 101% (active).
Work on Cc1ccc(C(=O)CC(=O)c2ccc(C)cc2O)cc1 yielded an activity change, less the hit threshold of -9.3%.
In the case of O=c1c(O)c(-c2cccs2)oc2ccccc12, the activity change, less the hit threshold is reported as 95.3% (active).
Compound S=C(NCc1ccccc1)NCc1ccccc1Cl has an activity change, less the hit threshold of -23.7%.
For CCOC(=O)C1=C(c2ccccc2)NC(=O)NC1c1ccc(OC)c(OC)c1 (centres undefined), the activity change, less the hit threshold was -25.1%.
COC(=O)c1ccc(NC(=S)NC(=O)c2c(-c3ccccc3)noc2C)cc1 was tested, and the activity change, less the hit threshold was -19.6%.
With C=CCNC(=S)Nc1sc2c(c1C(=O)OCC)CC(C(C)C)OC2 (centres undefined) the activity change, less the hit threshold was 16.9% (active).
For CCCCC1(O)CC(C(F)(F)F)=NN1C(=O)COc1ccccc1 (centres undefined), the activity change, less the hit threshold was -22.2%.
For CC(C)[C@H](NC(=O)c1ccco1)C(=O)OCC(=O)Nc1cccc(F)c1, the activity change, less the hit threshold was -22%.
O=C1c2nc3cc(-c4ccco4)[nH]n3c(=O)c2CN1Cc1ccccc1 gave an activity change, less the hit threshold of -13.6%.
OC(CNCCc1ccc(C(F)(F)F)cc1)COc1cccc2ccccc12 (centres undefined) gave an activity change, less the hit threshold of -39.6%.
In the case of CC(CCc1ccccc1)NC(=S)NC(=O)c1ccco1 (centres undefined), the activity change, less the hit threshold is reported as 15.2% (active).
CCc1nc2sc3c(c2c(=S)[nH]1)CC(C)(C)OC3 gave an activity change, less the hit threshold of -13.3%.
Work on O=C(O)C1C2CCC(O2)C1C(=O)Nc1ccc(F)c(Cl)c1 (centres undefined) yielded an activity change, less the hit threshold of -21%.
CCCNS(=O)(=O)c1ccc(OCC(=O)Nc2ccc3c(c2)OCCO3)cc1 showed an activity change, less the hit threshold of -11.5%.
Compound O=C1C(c2ccccc2)C(c2ccccc2)NC(c2ccccc2)C1c1ccccc1 (centres undefined) has an activity change, less the hit threshold of -17.9%.
Oc1c(Br)cc(Cl)cc1C=Nc1ccccc1Br was tested, and the activity change, less the hit threshold was 28.2% (active).
Cc1ccc2nc(-c3ccncc3)cc(C(=O)Nc3ccc4c(c3)OCCO4)c2c1 showed an activity change, less the hit threshold of -19.5%.
Compound O=c1c(Cc2ccccc2)c(O)nc2n1CCCS2 has an activity change, less the hit threshold of -10.3%.
For COC(=O)c1ccnc(/C=N/O)c1, the activity change, less the hit threshold was -13%.
With Cc1ccccc1NC1=NC(=S)N(c2ccccc2)C12CCCCC2 the activity change, less the hit threshold was 11.4% (active).
For CC1c2nc3ccccc3n2C(CC(=O)NCCCN2CCOCC2)C(=O)N1Cc1ccccc1 (centres undefined), the activity change, less the hit threshold was -19.4%.
In the case of COc1cccc(C(=O)NNC(=O)C(=O)Nc2ccc(C)c(Cl)c2)c1, the activity change, less the hit threshold is reported as 66.8% (active).
CCCCc1c(O)nc(SCC(=O)N2CCOCC2)[nH]c1=O gave an activity change, less the hit threshold of -9.9%.
Cc1ccc(C)c2sc(NC(=O)c3nc4ccccc4s3)nc12 showed an activity change, less the hit threshold of -7.3%.
Cc1cc(=S)[nH]c2c(C)cccc12 gave an activity change, less the hit threshold of -3.9%.
COCCCNC(=O)CCc1nnc(Cc2ccc(-c3ccccc3)cc2)o1 showed an activity change, less the hit threshold of -5.1%.
For CCOc1ccc2nc(/N=C/c3c(C)[nH]n(-c4ccc(C)cc4)c3=O)sc2c1, the activity change, less the hit threshold was 102% (active).
In the case of COc1ccc(NC(=O)CSCC(=O)Oc2c(OC)cccc2OC)cc1, the activity change, less the hit threshold is reported as -22.1%.
Clc1cccc(-c2ccc(C=Nc3ccc(N4CCOCC4)cc3)o2)c1Cl showed an activity change, less the hit threshold of -8.8%.
With O=C(c1ccco1)N(c1ccccn1)c1ccccn1 the activity change, less the hit threshold was -21.4%.
COc1ccc(S(=O)(=O)Nc2cccnc2)cc1 showed an activity change, less the hit threshold of -17.2%.
Cc1oc2cc(O)ccc2c(=O)c1N1C(=O)c2ccccc2C1=O was tested, and the activity change, less the hit threshold was -14.7%.
In the case of CCCCn1c(=S)[nH]c2ccccc2c1=O, the activity change, less the hit threshold is reported as 3.1% (active).
For C=CCNC(=O)CC(=O)N/N=C/c1cccs1, the activity change, less the hit threshold was -10.2%.
Work on CCOC(=O)c1c(SCC(=O)Nc2nc(C)cs2)nc(=O)[nH]c1C yielded an activity change, less the hit threshold of -17.9%.
Compound CCOc1ccccc1NC(=O)C(=O)CC(=O)c1ccc(OC)cc1 has an activity change, less the hit threshold of -5.2%.
COc1ccc(C(=O)CC(=O)C(=O)Nc2ccc(C)c(Cl)c2)cc1 gave an activity change, less the hit threshold of -9%.
Compound C/C(=N\NC(=S)Nc1c(C)cccc1C)c1cc2ccccc2o1 has an activity change, less the hit threshold of -16.4%.
Cc1cc(NC(=O)CSc2ccc(-c3ccc(F)cc3)nn2)no1 showed an activity change, less the hit threshold of -18.3%.
Compound COc1ccc(-n2c(O)c(/C=C3\C=Nc4ccccc43)c(=O)[nH]c2=O)cc1 has an activity change, less the hit threshold of -40%.
